Source: PubChem BioAssay AID1224921 (Broad Institute, 2016)
About 350 (25%) of roughly 1,400 compounds were called active. Inconclusive results (about 2%) are left out. Only a sample is shown. Entries with a potency or affinity are not part of this list. Unmarked numbers belong to inactive results. No rule for the calls is given here.

Assay: C. difficile growth inhibition, confirmation, 4-point retest (AID 1224921);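 also: plate controls were DMSO wells for no effect and levofloxacin 16 µg/mL wells for full effect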
Details: Clostridioides difficile clinical isolate growth, OD600, 24 h, stronger effect = lower value; at 30 µM unless noted

Row | SMILES | max activity
1 | C[C@@H]1CN([C@@H](C)CO)C(=O)Cc2cc(NS(C)(=O)=O)ccc2O[C@H]1CN(C)Cc1ccccc1 | 38.5% [at 35 µM]
2 | N#C[C@H]1[C@@H](c2ccccc2)[C@@H](CO)N1S(=O)(=O)c1ccc(-c2ccccc2)cc1 | 40.9%
3 | Cc1ccc(-c2cnc3c(c2)C(=O)N([C@@H](C)CO)C[C@H](C)[C@@H](CN(C)C(=O)c2ccccc2)O3)cc1 | -9.22% [at 0.5 µM]
4 | CN(C)CC(=O)N[C@H]1C=C[C@H](CC(=O)NCCN2CCCCC2)O[C@@H]1CO | 12.7% [at 8 µM]
5 | N#C[C@H]1[C@@H](c2ccc(-c3ccccc3)cc2)[C@@H](CO)N1C(=O)Cc1ccncc1 | 13.6%
6 | CCC(=O)N[C@@H]1C=C[C@@H](CC(=O)OC)O[C@H]1CO | -12.2% [at 8 µM]
7 | C[C@@H]1CN([C@H](C)CO)S(=O)(=O)c2ccc(C#CCC3CCCC3)cc2O[C@@H]1CN(C)C(=O)c1ccccn1 | 46.2% [at 8 µM]
8 | C[C@@H]1CN([C@H](C)CO)C(=O)c2cccc(N(C)C)c2O[C@H]1CN(C)Cc1ccc(C(F)(F)F)cc1 | 26.1%
9 | CO[C@H]1CN(C)C(=O)c2ccc(NC(=O)c3ccc(F)cc3)cc2OC[C@@H](C)N(C(=O)CN(C)C)C[C@H]1C | -10.6% [at 1.95 µM]
10 | C[C@@H]1CCCCO[C@H](CN(C)CC2CCCCC2)[C@H](C)CN([C@@H](C)CO)C(=O)c2cc(NC(=O)Nc3cccc4ccccc34)ccc2O1 | -10.7%
11 | C[C@H](CO)N1C[C@H](C)[C@@H](CN(C)CC2CCCCC2)OCCCC[C@H](C)Oc2ccc(NC(=O)Nc3cccc4ccccc34)cc2C1=O | 21.6%
12 | C[C@H]1CCCCO[C@@H](CN(C)CC2CCCCC2)[C@@H](C)CN([C@@H](C)CO)C(=O)c2cc(NC(=O)Nc3cccc4ccccc34)ccc2O1 | 27.7% [at 8 µM]
13 | C[C@@H]1CCCCO[C@H](CN(C)CC2CCCCC2)[C@@H](C)CN([C@H](C)CO)C(=O)c2cc(NC(=O)Nc3cccc4ccccc34)ccc2O1 | 12.9% [at 8 µM]
14 | C[C@@H]1CN([C@H](C)CO)S(=O)(=O)c2ccc(C#CCC3CCCC3)cc2O[C@H]1CN(C)C(=O)c1ccccn1 | 43.5%
15 | CO[C@@H]1CN(C)C(=O)c2ccc(NC(C)=O)cc2OC[C@@H](C)N(Cc2cc(F)ccc2F)C[C@H]1C | -9.54% [at 8 µM]
16 | Cc1ccc(-c2ccc3c(c2)O[C@@H](CN(C)Cc2cccnc2)[C@@H](C)CN([C@@H](C)CO)S3(=O)=O)cc1 | 35.1%
